Pf growth 96h = Primary qHTS for delayed death inhibitors of the malarial parasite plastid, 96 hour incubation | P. falciparum luciferase reporter growth, 96 h | Potency, µM (series often up to 28.7 µM), for inactives: at the top dose activity change, negative = inhibition, usual class: inhibitors | AID 504834, 2011 | 320,000 compounds, 6.9% hits
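Two parasite generations (96 h, 37 C, 5% CO2) of compound exposure in infected erythrocytes (0.05% parasitemia, 2% hematocrit). Luciferase-reporter P. falciparum; decreased luminescence indicates inhibited growth, aimed at apicoplast-acting delayed death.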
Pf growth 48h = Primary qHTS for delayed death inhibitors of the malarial parasite plastid, 48 hour incubation | AID 504832, 2011 | Potency, µM (titrated, usually from 28.7 µM), inactives show at the highest dose activity change, negative = inhibition, most hits filed as inhibitors | P. falciparum luciferase growth in erythrocytes, 48 h | 310,000 compounds, 5.9% hits
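First compound was added to culture medium, then infected red cells at 0.1% parasitemia and 2% hematocrit (final). After incubation at 37 C under 5% CO2, luciferase detection reagent was dispensed and light output recorded.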
HCV inh = qHTS Assay for Inhibitors of Hepatitis C Virus (HCV). AID 651820, 2012. Huh7.5.1 HCVcc-Cre infection, luciferase reporter, 44 h. Potency, µM (top dose mostly 41.8 µM), for the others: top-dose activity change, negative = inhibition, most hits filed as inhibitors. 340,000 compounds, 3.4% hits
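1,000 cells/well; 4 h culture; + compound; + HCVcc-Cre (~0.5 moi); 44 h; luciferase substrate, RT 15 min; read 15 sec.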
AMA1 RON2 block = qHTS for Inhibitors of AMA1-RON; Towards Development of Antimalarial Drug Lead: Primary Screen; AID 720542, 2013; Potency, µM (doses to about 58.2 µM), for the others: at the highest dose activity change, negative = inhibition, most hits filed as inhibitors; AlphaScreen AMA1-biotinylated RON2 peptide binding; Plasmodium falciparum AMA1 (3D7) - RON2 peptide interaction; 360,000 compounds, 0.2% hits;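 also: 0% = vehicle wells and -100% = peptide control; nearly all actives have a fitted effect of over 45% in size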
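AMA1 (3D7) with his tag at 25 nM final met compounds first, then biotinylated RON2 peptide at 25 nM; detection used donor plus acceptor beads, 10 µg/mL apiece, read by AlphaScreen after 30 min at room temperature.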
An asterisk follows results filed as active; ? = inconclusive; · = no result given; [ ] = another dose, or the depositor's remark. Compounds with a hit are over-represented: about 11% of the library has one in this group of screens. Calls follow the shape of the dose curve; as a rule, active = well fitted curve in the direction sought with a large enough effect; inconclusive = small, poorly fitted or top-dose-only effect, or another doubt; inactive = no such curve, though single readings can be large; an effect the other way counts as inactive or inconclusive. Unless noted, % is scaled to controls: 0 for no effect and ±100 for the full control effect; potency is read from the fitted curve at half-maximal effect.

SMILES	Pf growth 96h	Pf growth 48h	HCV inh	AMA1 RON2 block
CC1=CC(=O)C2(C)C(C)=C(C)C12C (stereo not given)	·	·	·	-3%
O=C(Nc1cc(=O)c2ccccc2o1)N1CCOCC1	7%	?	3%	-18%
COCCNC(=O)c1c(N)n(-c2ccccc2)c2nc3ccccc3nc12	?	?	?	9%
COc1ccc(C(=O)N/N=C/c2ccc(OC)c(CN3CCN(c4ccc(F)cc4)CC3)c2)cc1	16%	17%	?	-1%
CNS(=O)(=O)c1cc(-c2nnc(N3CCOCC3)c3ccccc23)ccc1C	·	·	?	-6%
COc1ccc(C2c3c4c(n(C)c3CCN2C)CCN(C)C4c2ccc(OC)cc2)cc1 (stereo not given)	·	?	13µM*	0%
Cc1ccc(-n2nc3ccc(N)cc3n2)cc1Cl	4.1µM*	89%	-21%	0%
COc1cccc(CNC(=O)CCCc2cn(C)c3ccccc23)c1	-17%	·	-22%	-2%
C[C@@H]1[C@H](O)C[C@@]23COC(=O)C2=CCCC3[C@@]1(C)CCC1COC(=O)C1 (stereo not given in full)	0.0026µM*	0.0033µM*	17%	8%
CCOc1ccc(-c2nnc(-c3ccc(OC)cc3)o2)cc1	-11%	19%	1%	-6%
C=CCNC(=S)NNC(=O)COc1ccc2cc(Br)ccc2c1	?	68%	-16%	26%
CC1CC(C)CN(C(=O)c2ccc(NS(=O)(=O)c3ccc4[nH]c(=O)[nH]c4c3)cc2)C1 (stereo not given)	?	?	-7%	-2%
CC(C)(C)NC(=O)COC(=O)CNC(=O)c1cc(Cl)cc([N+](=O)[O-])c1	-10%	20%	8%	0%
O=C(Nc1cc(=O)c2ccccc2o1)N1CCCCC1	5.2µM*	4.7µM*	-20%	-1%
O=C(O)c1ccc(S(=O)(=O)/N=C2\C=C(Nc3ccccc3F)C(=O)c3ccccc32)cc1	?	2.6µM*	10µM*	-10%
CC(C)(C)C(=O)Nc1cccc(-c2nc3ccccc3[nH]2)c1	·	-1%	?	-3%
COC(=O)CCCC1=CC2=CC(=O)C(C)(OC(=O)c3cccs3)C(=O)C2=CN1CCCOC(C)C (stereo not given)	10%	?	2%[8.37 µM]	-19%
Cc1ccc(C)c(N2CCN(C(=O)CCS(=O)(=O)c3ccc4c(c3)NC(=O)C(C)S4)CC2)c1 (stereo not given)	0%	?	2.8µM*	1%
CCc1c(C)nc2ncnn2c1N1CCC(C(=O)Nc2ccccc2)CC1	-20%	?	?	-3%
O=C(Cn1nc(C(F)(F)F)c2c1CCC2)NCc1ccc(Cl)cc1	2%	10%	-18%	8%
COc1ccccc1CNC(=S)Nc1ccc2nc(N3CCN(C)CC3)cc(C)c2c1	320%	6.6µM*	-19%	-6%
C[C@H](NC(=O)c1[nH]cnc1C(=O)Nc1ccon1)c1ccccc1	?	-22%	1.4µM*	132%
COc1ccc(/C=N/OC(=O)c2ccc(Cl)cc2)c(Cl)c1OC	51%	-4%	17%	-3%
COCCNC(=O)c1c(N)n(CCCn2ccnc2)c2nc3ccccc3nc12	?	7.4µM*	-30%	6%
CCOC(=O)c1[nH]c2ccc(OC)cc2c1N=CN(C)C	0.13µM*	7%	-7%	16%
SMILES	Pf growth 96h	Pf growth 48h	HCV inh	AMA1 RON2 block
CC(C)OCCCNC(=O)c1c(N)n(Cc2cccs2)c2nc3ccccc3nc12	12µM*	9.3µM*	10µM*	36%
CCOC(=O)c1cnc(SCc2ccc(Cl)c(Cl)c2)nc1N1CC1	·	·	11µM*	0%
COc1ccc(C(=O)Nc2nc(CC(=O)NCCc3ccccc3)cs2)cc1	31%	16%	10µM*	-1%
CCN(CC(=O)Nc1c(F)cccc1F)C(=O)CSC(=S)N1CCCC1	?	?	-7%	17%
CCOc1ccc(CN(C)C(=O)CNC(=O)c2sc3ccccc3c2Cl)cc1	-19%	-16%	9%	-1%
CCc1nc2c(OCc3ccc(C(F)(F)F)cc3)cccn2c1N(C)C(=O)c1ccncc1	·	·	·	-4%
COCCn1c(N)c(C(=O)NCc2cccs2)c2nc3ccccc3nc21	?	?	?	13%
Cc1ccccc1NS(=O)(=O)c1cccc2nsnc12	?	-5%	25%	1%
COc1ccc(CCNC(=O)C(=O)NCC2OCCN2S(=O)(=O)c2cc(F)ccc2F)cc1OC (stereo not given)	3%	?	-12%	1%
CCC(O)(CC)C(=O)NN(C(=O)Nc1csc2c1CCCC2)c1ccccc1	1.3µM*	1.7µM*	-17%	3%
Oc1ccccc1C1CC(c2cccs2)=NC(c2cccc(Br)c2)N1 (stereo not given)	2.6µM*	?	22%	-2%
COc1ccc(C(=O)C2CCCN(Cc3cccn3-c3ccc(Cl)cn3)C2)c(OC)c1 (stereo not given)	15%	4.1µM*	8.9µM*	-19%
COC(=O)Cn1ncc(N(C)Cc2ccccc2)c(Cl)c1=O	132%	105%	12%	6%
CCC/C=N/Nc1nc2ccccc2s1	2.6µM*	8%	-12%	15%
COc1ccc(C(=O)c2ccccc2C(=O)c2ccccc2)cc1	·	·	-1%	13%
O=[N+]([O-])c1cccc(/C=C/c2nc[nH]c2[N+](=O)[O-])c1	1.5µM*	?	4%	8%
CCNC(=O)NC(=O)C(C)OC(=O)c1c(C)nn(Cc2ccccc2Cl)c1Cl (stereo not given)	12µM*	?	?	9%
Fc1ccc(NC(=S)Nc2cccnc2)cc1Cl	?	15µM*	-13%	20%
Cc1cnc(-c2nc3ccccc3n2C(C(=O)NC(C)(C)C)c2ccncc2)cn1 (stereo not given)	·	·	·	-20%
O=CN/N=C/c1c(O)ccc2ccccc12	?	?	?	77%
COc1cccc(C(=O)NCC(=O)N/N=C/c2ccc3c(c2)OCO3)c1	?	42%	8%	-3%
CCCNc1nc2c(c(=O)n(C)c(=O)n2C)n1CCc1ccccc1	?	-16%	14µM*	0%
